# Measurements reported in the supplement of paper PMC11732987, “Enantioselective OTUD7B fragment discovery through chemoproteomics screening and high-throughput optimisation” (Communications Chemistry, 2025).
# Unmarked numbers belong to inactive results.
# Molecular target: T1, VCPIP1 (UniProt Q96JH7)
# T1 sequence (whole entry): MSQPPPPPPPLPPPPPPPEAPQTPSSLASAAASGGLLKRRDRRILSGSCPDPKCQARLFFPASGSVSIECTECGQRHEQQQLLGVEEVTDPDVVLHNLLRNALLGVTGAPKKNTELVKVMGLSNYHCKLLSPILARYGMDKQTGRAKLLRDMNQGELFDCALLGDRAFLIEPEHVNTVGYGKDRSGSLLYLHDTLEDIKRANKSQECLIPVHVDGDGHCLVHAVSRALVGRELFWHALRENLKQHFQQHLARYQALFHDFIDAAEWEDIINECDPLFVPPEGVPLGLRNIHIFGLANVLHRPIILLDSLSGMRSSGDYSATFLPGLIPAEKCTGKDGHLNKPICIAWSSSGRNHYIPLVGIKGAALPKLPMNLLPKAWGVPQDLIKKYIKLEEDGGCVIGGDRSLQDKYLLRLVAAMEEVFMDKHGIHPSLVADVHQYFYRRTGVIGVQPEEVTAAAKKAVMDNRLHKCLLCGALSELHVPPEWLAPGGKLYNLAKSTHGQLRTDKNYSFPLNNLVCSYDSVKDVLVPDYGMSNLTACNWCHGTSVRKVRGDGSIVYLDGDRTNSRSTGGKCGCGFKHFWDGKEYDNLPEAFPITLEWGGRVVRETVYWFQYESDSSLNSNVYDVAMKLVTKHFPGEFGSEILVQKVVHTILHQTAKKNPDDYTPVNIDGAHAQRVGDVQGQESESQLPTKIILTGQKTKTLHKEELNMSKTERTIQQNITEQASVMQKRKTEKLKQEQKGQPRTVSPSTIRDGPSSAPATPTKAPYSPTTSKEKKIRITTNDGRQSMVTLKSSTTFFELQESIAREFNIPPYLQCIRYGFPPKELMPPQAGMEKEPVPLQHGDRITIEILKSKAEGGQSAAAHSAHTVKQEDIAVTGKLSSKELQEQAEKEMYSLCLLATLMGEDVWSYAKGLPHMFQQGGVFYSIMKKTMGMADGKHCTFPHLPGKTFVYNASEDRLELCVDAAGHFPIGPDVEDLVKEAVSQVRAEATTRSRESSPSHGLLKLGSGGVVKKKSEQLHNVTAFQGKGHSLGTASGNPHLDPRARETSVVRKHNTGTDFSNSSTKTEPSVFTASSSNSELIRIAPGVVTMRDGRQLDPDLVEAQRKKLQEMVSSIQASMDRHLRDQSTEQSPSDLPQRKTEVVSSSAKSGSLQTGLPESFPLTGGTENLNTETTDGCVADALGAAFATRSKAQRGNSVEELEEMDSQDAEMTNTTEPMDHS
# Assay: log2 ratio of Biotin-Ahx-Ub-VS probe labelling (fragment/DMSO); higher = less target engagement (more negative = stronger competition), active = hit call of the paper (q ≤ 0.05, log2 ratio ≤ -1)
# Conditions: compound concentration: 200 uM; treatment time: 3 h
# Description: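 Competitive ABPP in HEK293T cell lysate. Lysates were treated with each chloroacetamide fragment at 200 µM for 3 h, then with Biotin-Ahx-Ub-VS (0.5 µM, 1 h), NeutrAvidin-enriched and analysed by diaPASEF LC-MS/MS. Protein LFQ was median-normalised; average log2 ratio is fragment/DMSO from an unpaired t-test (n=3 treated, n=44 DMSO). Hits: q ≤ 0.05, log2 ratio ≤ -1, unique peptides ≥ 2.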
row,Structure (SMILES),log2 ratio of Biotin-Ahx-Ub-VS probe labelling
1,Cl.Cn1c(CNC(=O)CCl)nc2cccnc21,-0.977
2,CC(NC(=O)CCl)c1cc2n(n1)CCCC2.Cl (stereo not given),-0.662
3,C[C@H]1CN(C(=O)CCl)CCN1C(=O)c1cnn(C)c1.Cl,-0.157
4,O=C(CCl)NCCC1COCCO1 (stereo not given),-0.791
5,Cc1cccc(N2CCC(NC(=O)CCl)C2=O)c1 (stereo not given),-1.91 (active)
6,Cl.O=C(CCl)NCc1cc2c(nc1O)CCCC2,-1.56 (active)
7,CC(NC(=O)CCl)c1csc(-c2ccccc2)n1.Cl (stereo not given),-2.16 (active)
8,Cl.Cn1cnc2cc(CNC(=O)CCl)ccc21,-1.11 (active)
9,O=C(CCl)N[C@H]1CCS(=O)(=O)c2ccccc21,-0.862
10,Cc1cc(NC(=O)CCl)n(-c2ccccc2)n1,-0.6
11,CCN(C(=O)CCl)C1CCCCC1,-0.114
12,Cc1ccc(-c2nnc(C)[nH]2)c(NC(=O)CCl)c1,-2.55 (active)
13,Cl.O=C(CCl)N[C@H]1C[C@@H](n2cccn2)C1,-0.848
14,O=C(CCl)N1CCN(C(=O)Nc2ccccc2)CC1,-0.418
15,O=C(CCl)NCCc1ccc2c(c1)OCCO2,-2.55 (active)
16,Cc1cc(C2CCCN2C(=O)CCl)nn1C.Cl (stereo not given),-0.866
17,O=C(CCl)NCc1ccc(N2CCOCC2)c(F)c1,-2.18 (active)
18,CNC(=O)C1CCN(C(=O)CCl)CC1,-0.28
19,O=C(CCl)Nc1cccc(NC(=O)c2ccccc2)c1,-2.42 (active)
20,Cl.Cn1ncc2c1CC(NC(=O)CCl)CC2 (stereo not given),-0.665

row,Structure (SMILES),log2 ratio of Biotin-Ahx-Ub-VS probe labelling
1,O=C(CCl)NC1CCC2(CC1)OCCO2,-0.827
2,COc1ccc(CN(C)C(=O)CCl)cc1,-1.54 (active)
3,O=C(CCl)NCc1ccc(N2CCOCC2)nc1,-2 (active)
4,O=C(CCl)N1CC2(CCOCC2)C1,-0.356
5,CC1Cc2ccccc2N1C(=O)CCl (stereo not given),-1.3 (active)
6,O=C(CCl)Nc1cc(Cl)ccc1C(=O)O,-0.241
7,Cc1ccc(N(CCC#N)C(=O)CCl)cc1C,-2.17 (active)
8,O=C(CCl)Nc1ccc(F)cc1F,-0.736
9,CN(Cc1nc2ccccc2[nH]1)C(=O)CCl.Cl,-0.467
10,Cl.O=C(CCl)N1CC(c2ccc(Br)cn2)C1,-1.3 (active)
11,O=C(CCl)Nc1ccccc1C(F)(F)F,-0.635
12,O=C(CCl)NC1CCS(=O)(=O)c2ccccc21 (stereo not given),-1.22 (active)
13,O=C(CCl)N1CCN2C(=O)CCC2C1 (stereo not given),-0.0347
14,CNC(=O)C1(NC(=O)CCl)CCCCC1,-0.262
15,Cc1ccc(C(=O)NCCNC(=O)CCl)cc1,-2.4 (active)
16,CCN(Cc1ccc(C#N)cc1F)C(=O)CCl,-0.594
17,CCC(NC(=O)CCl)c1ccc(Cl)cc1 (stereo not given),-0.836
18,CC(NC(=O)CCl)c1cccc2ccccc12 (stereo not given),-1.05 (active)
19,O=C(CCl)N1CCOCC1C1CC1 (stereo not given),-0.493
20,COc1ccccc1C(C)NC(=O)CCl (stereo not given),-0.998
